Where “and” joins values, the source holds several entries; their conditions need not be identical. Equal entries are not always repeated. The panel holds about 83,000 compounds, 20% with a hit somewhere; the sample as a whole holds those more often.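 The test compound was applied at a single concentration to cells in 96-well plates for 48 hours, and percent growth was recorded.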 Calls of active or inactive are those of the source. How the source made its calls: active means growth percent below 10; inactive means the rest.
What was measured:
Test in all cases: NCI-60 one-dose screen, 48 h (100 = growth as untreated, 0 = no growth, -100 = all killed)
Settings in all cases: 10 µM unless noted
NCI-H23 lung = test system: NCI-H23 lung
NCI-H226 lung = test system: NCI-H226 lung
NCI-H322M lung = test system: NCI-H322M lung
HOP-62 NSCLC = test system: HOP-62 NSCLC
NCI-H460 lung = test system: NCI-H460 lung
HOP-92 NSCLC = test system: HOP-92 NSCLC
NCI-H522 lung = test system: NCI-H522 lung
A549/ATCC NSCLC = test system: A549/ATCC NSCLC
786-0 renal = test system: 786-0 renal
COLO 205 colon = test system: COLO 205 colon
DU-145 prostate = test system: DU-145 prostate
K-562 leukemia = test system: K-562 leukemia
MALME-3M melanoma = test system: MALME-3M melanoma
MDA-MB-231 breast = test system: MDA-MB-231 breast
RXF 393 renal = test system: RXF 393 renal
SF-268 CNS = test system: SF-268 CNS
SF-295 CNS = test system: SF-295 CNS
SF-539 CNS = test system: SF-539 CNS
UACC-257 melanoma = test system: UACC-257 melanoma
M14 melanoma = test system: M14 melanoma

Compound	growth (NCI-H23 lung)	growth (NCI-H226 lung)	growth (NCI-H322M lung)	growth (HOP-62 NSCLC)	growth (NCI-H460 lung)	growth (HOP-92 NSCLC)	growth (NCI-H522 lung)	growth (A549/ATCC NSCLC)	growth (786-0 renal)	growth (COLO 205 colon)	growth (DU-145 prostate)	growth (K-562 leukemia)	growth (MALME-3M melanoma)	growth (MDA-MB-231 breast)	growth (RXF 393 renal)	growth (SF-268 CNS)	growth (SF-295 CNS)	growth (SF-539 CNS)	growth (UACC-257 melanoma)	growth (M14 melanoma)
Cc1ccc2nc3c(nc2c1)-c1cccc2cccc-3c12	89.5% (inactive)	86.3% (inactive)	74.6% (inactive)	101% (inactive)	72.4% (inactive)	89.8% (inactive)	66.4% (inactive)	74.4% (inactive)	105% (inactive)	70.2% (inactive)	86.4% (inactive)	97.5% (inactive)	124% (inactive)	75.8% (inactive)	85.2% (inactive)	89.2% (inactive)	102% (inactive)	85.4% (inactive)	106% (inactive)	102% (inactive)
COc1ccccc1C(C)=O	94% (inactive) and 109% (inactive)	95.2% (inactive) and 107% (inactive)	97.5% (inactive) and 103% (inactive)	107% (inactive) and 102% (inactive)	99.8% (inactive) and 109% (inactive)	70.5% (inactive)	113% (inactive)	107% (inactive) and 96.9% (inactive)	110% (inactive) and 96.6% (inactive)	105% (inactive)	107% (inactive) and 113% (inactive)	84.9% (inactive) and 106% (inactive)	114% (inactive) and 107% (inactive)	104% (inactive) and 117% (inactive)	99.3% (inactive) and 121% (inactive)	92.7% (inactive) and 107% (inactive)	106% (inactive)	105% (inactive) and 107% (inactive)	107% (inactive) and 110% (inactive)	105% (inactive) and 95.7% (inactive)
CCCCCCCCCCCCCCCc1cc(O)ccc1N	90.5% (inactive) and 89.6% (inactive)	33.9% (inactive) and 99.6% (inactive)	102% (inactive) and 84.1% (inactive)	103% (inactive) and 110% (inactive)	109% (inactive) and 102% (inactive)	105% (inactive)	-22.4% (active) and -23.6% (active)	89.3% (inactive) and 99.8% (inactive)	77.6% (inactive) and 21.1% (inactive)	107% (inactive) and 114% (inactive)	96.6% (inactive) and 107% (inactive)	55.8% (inactive)	106% (inactive) and 78.2% (inactive)	59.4% (inactive) and 71.5% (inactive)	94.7% (inactive)	77% (inactive) and 36.7% (inactive)	41.3% (inactive) and 49.7% (inactive)	-40.5% (active) and -83.9% (active)	87.4% (inactive) and 71.4% (inactive)	101% (inactive) and 105% (inactive)
CC(=O)c1ccc2c(c1)N(CCCN1CCN(CCO)CC1)c1ccccc1S2	98.1% (inactive) and 55.9% (inactive)	84.5% (inactive) and 68.2% (inactive)	98.8% (inactive) and 46.9% (inactive)	90.7% (inactive) and 43.1% (inactive)	101% (inactive) and -11.3% (active)	-3.7% (active)	67.3% (inactive) and 35.3% (inactive)	45.5% (inactive)	85.9% (inactive) and -18.4% (active)	134% (inactive) and -82.8% (active)	104% (inactive) and 53.3% (inactive)	95.3% (inactive) and -16.7% (active)	86.5% (inactive) and -80% (active)	91% (inactive) and -12.3% (active)	32.6% (inactive) and -8.21% (active)	98.3% (inactive) and 37.5% (inactive)	100% (inactive) and -53% (active)	89% (inactive) and 14.7% (inactive)	30.4% (inactive) and -66.5% (active)	94.8% (inactive) and -87.4% (active)
CC(C)Oc1ccc2cc(-c3nn(CC4CCNCC4)c4ncnc(N)c34)ccc2c1	67.3% (inactive) and 42.6% (inactive)	97.6% (inactive) and 63.7% (inactive)	89.8% (inactive) and 53.9% (inactive)	79.8% (inactive) and 53.2% (inactive)	102% (inactive) and 15.8% (inactive)	66.1% (inactive) and -1.47% (active)	87.2% (inactive) and -28% (active)	80.1% (inactive) and 16.9% (inactive)	89.3% (inactive) and -32.9% (active)	74.4% (inactive) and -47.7% (active)	107% (inactive) and 40.4% (inactive)	43.1% (inactive) and -68.4% (active)	73.7% (inactive) and -77.1% (active)	60.5% (inactive) and -42.9% (active)	39.3% (inactive) and -73.3% (active)	88.4% (inactive) and 1.08% (active)	97.8% (inactive) and -54.6% (active)	73.1% (inactive) and -83.1% (active)	-81.8% (active)	5.7% (active) and -84.7% (active)
CCOC(=O)Nc1ccc2c(c1)/C(=N\NC(N)=S)c1ccccc1-2	44.3% (inactive) and 62.6% (inactive)	76% (inactive) and 81.1% (inactive)	83.8% (inactive) and 94.9% (inactive)	74.7% (inactive) and 77.6% (inactive)	52% (inactive) and 58.4% (inactive)	71.1% (inactive)	76.9% (inactive)	60% (inactive) and 57.6% (inactive)	28% (inactive) and 53.7% (inactive)	63.3% (inactive) and 88.3% (inactive)	64.1% (inactive) and 84.3% (inactive)	33.9% (inactive)	89.4% (inactive)	32.7% (inactive) and 47.6% (inactive)	8.9% (active) and 12.6% (inactive)	78.6% (inactive) and 85.7% (inactive)	3.9% (active) and 30% (inactive)	13.8% (inactive) and 31% (inactive)	41.9% (inactive) and 91.3% (inactive)	42% (inactive) and 61.6% (inactive)
COc1ccc(/C(C#N)=C/c2ccccn2)cc1	98% (inactive) and 102% (inactive)	95.9% (inactive) and 128% (inactive)	108% (inactive) and 110% (inactive)	112% (inactive) and 109% (inactive)	105% (inactive) and 103% (inactive)	99.8% (inactive)	98.1% (inactive) and 103% (inactive)	101% (inactive) and 103% (inactive)	96.7% (inactive) and 73.8% (inactive)	112% (inactive) and 173% (inactive)	107% (inactive) and 120% (inactive)	101% (inactive) and 85.6% (inactive)	129% (inactive) and 134% (inactive)	107% (inactive) and 127% (inactive)	99% (inactive) and 96.4% (inactive)	99.1% (inactive) and 122% (inactive)	102% (inactive) and 134% (inactive)	108% (inactive) and 106% (inactive)	110% (inactive) and 112% (inactive)	109% (inactive) and 111% (inactive)
CN(C)c1ccc(C(=C2C=CC(=[N+](C)C)C=C2)c2ccccc2Cl)cc1	-52.2% (active) and -82.2% (active)	-41.3% (active) and -56.5% (active)	-7.26% (active) and 10.3% (inactive)	-43.7% (active) and -94.3% (active)	-60.8% (active) and -49.7% (active)	-78.2% (active) and -72% (active)	-57.4% (active) and -56.5% (active)	-55.9% (active) and -34.5% (active)	-88.2% (active) and -100% (active)	-89.1% (active) and -90% (active)	-97% (active)	7.59% (active)	-56.3% (active) and -46.1% (active)	-36.9% (active) and -66.9% (active)	-84.3% (active)	-84.1% (active)	-30.4% (active) and -25.8% (active)	-58.9% (active) and -92.1% (active)	-77.7% (active)	-62.8% (active) and -95.3% (active)
